Reference: ChEMBL document CHEMBL1157539, “Thousands of chemical starting points for antimalarial lead identification” (Nature, 2010)

Assays:
Format in all cases: functional
Plasmodium falciparum [1] = assay: GSK_TCMDC: Inhibition of Plasmodium falciparum 3D7 in whole red blood cells, using parasite LDH activity as an index of growth. Test compounds present at 2uM
Plasmodium falciparum [2] = assay: GSK_TCMDC: Inhibition of Plasmodium falciparum Dd2 in whole red blood cells, using parasite LDH activity as an index of growth. Test compounds present at 2uM
HepG2 = assay: GSK_TCMDC: Percent inhibition of human HepG2 cell line. Test compounds present at 10uM.

| Structure (SMILES) | Inhibition (Plasmodium falciparum [1]) | Inhibition (Plasmodium falciparum [2]) | Inhibition (HepG2) |
| --- | --- | --- | --- |
| CCN(CCCN1CCCCC1)c1cc(C)nc(Nc2ccc(F)c(C(F)(F)F)c2)n1.O=C(O)C(F)(F)F | 100% | 93% | 32% |
| Cc1ccc(C)c2c1[nH]c1ccc(C3=NCCN3)cc12.Cl | 100% | 0% | 29% |
| Cc1ccc(Nc2nc(C)cc(N3CCN(c4ccccc4)CC3)n2)cc1 | 93% | 72% | 4% |
| CC(CCCCCC(=O)Nc1ccc(CC(C)NCCc2cccc(Cl)c2)cc1)NCCc1cccc(Cl)c1 (stereo not given) | 91% | 37% | 99% |
| CN1CCCN(Cc2ccc(-c3ccc(NC(=O)c4cccc(C#N)c4)cc3)cc2)CC1.O=C(O)C(F)(F)F | 97% | 67% | 46% |
| Cc1ccc(C2(CN3CCC(NC(=O)c4n[nH]cc4Cl)CC3)CCCCC2)cc1 | 97% | 96% | 0% |
| O=C1NC(c2ccc(N3CCCCCC3)cc2)Nc2ccccc21 (stereo not given) | 96% | 96% | 19% |
| CC[C@H](C)CNC(=O)c1ccc(-c2cccc(CN3CCC(N4CCCC4)CC3)c2)nc1.O=C(O)C(F)(F)F | 91% | 7% | 0% |
| COc1cc2c(cc1NS(=O)(=O)c1ccc(OCc3ccc(Br)cc3)cc1)CCN(C1CCC1)CC2.Cl | 94% | 30% | 36% |
| COc1ccc2c(=NN=C(C)c3ccccn3)cc(C)[nH]c2c1 | 100% | 51% | 33% |
| COc1ccc2nccc(NCC3(O)CCC(NCc4cc5c(cn4)OCCO5)CC3)c2n1.Cl (stereo not given) | 99% | 23% | 15% |
| N=C(NCc1ccc(O)cc1)Nc1nc(-c2ccc(OCCCn3ccnc3)cc2)cs1 | 100% | 89% | 13% |
| CCCNCc1ccc(-c2ccc(CN(Cc3cccs3)C(=O)C3CCN(C)CC3)cc2)nc1.O=C(O)C(F)(F)F | 99% | 35% | 10% |
| COc1ccc(-c2ccc(NC(=O)c3cccc(C#N)c3)cc2)cc1CN1CCNCC1.O=C(O)C(F)(F)F | 100% | 47% | 30% |
| COc1cc2nc(N3CCC(CNC(=O)c4ccc(-c5ccc(C(=O)N(C)C)cc5)c(OCCO)c4)CC3)nc(N)c2cc1OC | 96% | 18% | 10% |
| CC(Oc1ccc(NC(=O)c2cccs2)cc1)C(=O)c1ccc(Cl)cc1 (stereo not given) | 92% | 83% | 0% |
| Cc1cc(NC(=O)Nc2ccc3ccn(C)c3c2)c2ccccc2n1 | 100% | 69% | 11% |
| CCOc1cc(C(=O)NCCCN2CCN(c3cccc(Cl)c3)CC2)ccc1-c1nc2cc(Cl)c(F)cc2[nH]1 | 96% | 19% | 16% |
| CN1CCN(CCNc2c3ccccc3nc3c2ccc2ccccc23)CC1.Cl | 100% | 66% | 76% |
| Cl.N=C(N)NN=Cc1c2ccccc2c(Cl)c2cc(Cl)ccc12 | 97% | 28% | 26% |

| Structure (SMILES) | Inhibition (Plasmodium falciparum [1]) | Inhibition (Plasmodium falciparum [2]) | Inhibition (HepG2) |
| --- | --- | --- | --- |
| COc1ccc(CNCc2ccc(F)cc2)cc1-c1ccc(S(=O)(=O)NCCN2CCCC2)c(C)c1.O=C(O)C(F)(F)F | 98% | 56% | 55% |
| Cl.N=C(N)NN=Cc1c2ccc(Cl)cc2c(Cl)c2ccc(Cl)cc12 | 100% | 90% | 28% |
| Cl.O=C(Nc1ccccc1)c1cccc(Nc2nccc(Nc3ccc(Oc4ccccc4)cc3)n2)c1 | 98% | 11% | 6% |
| Cc1ccc2[nH]c(-c3ccccc3)cc(=NN=Cc3cccnc3)c2c1 | 99% | 39% | 12% |
| Nc1nc(N)c2c(Cc3ccccc3)cccc2n1 | 94% | 3% | 68% |
| CCC(CC)NCc1c(O)ccc2c(CNC(CC)CC)c(O)ccc12.Cl | 100% | 94% | 4% |
| CCOc1cccc(C(=O)Nc2ccc(-c3nc4ccccc4[nH]3)cc2)c1 | 96% | 30% | 40% |
| N#Cc1cncc(-c2nc3c(N4CCC(Cc5ccccc5)CC4)cccc3n2C2CCNC2)c1.O=C(O)C(F)(F)F (stereo not given) | 88% | 7% | 5% |
| CC(=O)Nc1cccc(C(=O)Nc2cccc(-c3csc(-c4nc5ccccc5[nH]4)c3)c2)c1 | 96% | 97% | 39% |
| CCCC/C=C(\Cl)c1ccc(O)c2c1C[C@H]1C[C@H]3[C@H](N(C)C)C(O)=C(C(N)=O)C(=O)[C@@]3(O)C(O)=C1C2=O.Cl | 90% | 98% | 16% |
| CN(CCCN)CCCNc1ccnc2cc(Cl)ccc12 | 100% | 0% | 1% |
| Oc1ccc(Cl)cc1CN1CCCC(COC(c2ccc(F)cc2)c2ccc(F)cc2)C1 (stereo not given) | 98% | 100% | 20% |
| Nc1nc(N)c2nc(C3CC=CCC3)c(N)nc2n1 (stereo not given) | 95% | 0% | 67% |
| Cl.O=C(NC1CCC(CCN2Cc3cccc(F)c3C2)CC1)c1cccc(-c2cccnc2)c1 (stereo not given) | 98% | 82% | 16% |
| COc1ccc(-c2ccc(CNCc3ccc(F)cc3)cc2)cc1S(=O)(=O)NCCN1CCCC1.O=C(O)C(F)(F)F | 98% | 33% | 24% |
| COc1ccc(NC(=O)[C@H](C)Nc2cc(C)nc(NCC3CCCCC3)n2)cc1.O=C(O)C(F)(F)F | 92% | 13% | 12% |
| O=C(O)/C=C\C(=O)O.c1ccc(COc2ccnc(NCCCOc3cccc(CN4CCCCC4)c3)c2)cc1 | 100% | 51% | 22% |
| CCN(CC)Cc1cc(Nc2ccnc3cc(Cl)ccc23)ccc1O.Cl.Cl.Cl | 100% | 99% | 0% |
| CCC[C@@H]([C@@H](CC1CCCCC1)C(=O)N[C@H](C(=O)Nc1nccs1)[C@@H](C)OCc1ccccc1)N(O)C=O | 100% | 99% | 51% |
| CC(C)(C)c1ccc(NC(=O)c2cccc(CN3CCCN(Cc4cccc(O)c4)CC3)c2)cc1.O=C(O)C(F)(F)F | 100% | 69% | 97% |

| Structure (SMILES) | Inhibition (Plasmodium falciparum [1]) | Inhibition (Plasmodium falciparum [2]) | Inhibition (HepG2) |
| --- | --- | --- | --- |
| Cc1ccoc1C(=O)Nc1ccc(-c2cccc(-c3nc4cccc(C)c4[nH]3)c2)cc1 | 95% | 69% | 15% |
| c1ccc(CNc2cc(-c3ccccn3)nc(-c3ccccn3)n2)cc1 | 84% | 89% | 88% |
| Clc1ccc(-c2cc(-c3csc(NCCN4CCCCC4)n3)on2)cc1 | 91% | 30% | 81% |
| Oc1cccc(Nc2nc(NCc3ccco3)c3ccccc3n2)c1 | 100% | 74% | 9% |
| Cc1[nH]c(C)c(-c2ccc(-c3ccc4c(c3)OCO4)nc2)c(=O)c1Br | 96% | 96% | 0% |
| O=C(Nc1cccc(-c2nn3ccccc3c2-c2ccnc(Nc3cccc(F)c3)n2)c1)c1c(F)ccc(F)c1Cl | 93% | 38% | 41% |
| Cc1cc(NC(=O)c2ccco2)ccc1OC1CCN(Cc2ccc(C#N)cc2)CC1.O=C(O)C(F)(F)F | 92% | 89% | 2% |
| CCCCCCNC(=O)C1Cc2c([nH]c3ccc(F)cc23)C2(CCN(Cc3ccccc3)CC2)N1 (stereo not given) | 97% | 39% | 11% |
| CCCCOc1ccc(C(O)C(CN2CCCCC2)c2ccccc2)cc1 (stereo not given) | 90% | 84% | 7% |
| Cn1nccc1C(=O)NCCNCc1ccc(-c2ccc(-c3nc4cc(C(F)(F)F)ccc4[nH]3)s2)cc1.O=C(O)C(F)(F)F | 100% | 99% | 48% |
| CCCCCCCCCc1c(C)[nH]c2ccccc2c1=O | 97% | 96% | 0% |
| Cc1ccccc1Oc1nc2ccccc2nc1SCC(=O)NC(C)C | 97% | 55% | 0% |
| CCCn1c(O)nnc1SCC(=O)Nc1cc(C(F)(F)F)ccc1Cl | 96% | 94% | 0% |
| NC1CCN(Cc2cccc(-c3csc(-c4nc5ccccc5[nH]4)c3)c2)C1.O=C(O)C(F)(F)F (stereo not given) | 99% | 10% | 10% |
| CC(C)c1cc(Oc2c(I)cc(CCNCc3ccccc3)cc2I)ccc1O.Cl | 95% | 54% | 42% |
| COc1ccc2nccc([C@@H](O)CN3CCC(NCc4cc5cc(OC(F)(F)F)ccc5[nH]4)CC3)c2c1.O=C(O)C(=O)O | 100% | 82% | 49% |
| N=C(N)Nc1nc(-c2ccc(NCc3ccc(CNc4cccc(-c5csc(NC(=N)N)n5)c4)cc3)cc2)cs1 | 100% | 99% | 11% |
| COc1cccc(NC(=O)c2cc(Br)cc(N3CCN(c4ccncc4)CC3)c2)c1.O=C(O)C(F)(F)F | 100% | 79% | 30% |
| CC(=O)c1cccc(NC(=O)C2c3ccccc3C(=O)N(CC(C)C)C2c2cccs2)c1 (stereo not given) | 100% | 100% | 11% |
| CC(=O)NCCCCC1NC2(C(=O)N(Cc3ccc(C(C)(C)C)cc3)c3ccccc32)C2C(=O)N(C3CCCCC3)C(=O)C12 (stereo not given) | 91% | 71% | 0% |
